Inconclusive results are not listed. Unmarked numbers belong to inactive results. The call rests on the fitted dose curve; in most records, active means well fitted curve in the direction sought with a large enough effect; inconclusive means small, poorly fitted or top-dose-only effect, or another doubt; inactive means no such curve, though single readings can be large or run the other way.
Target: Polyunsaturated fatty acid lipoxygenase ALOX15 (Homo sapiens) (UniProt P16050)
Assay: Counterscreen qHTS for inhibitors of human arachidonate 12S-lipoxygenase (ALOX12): ALOX15 Assay; further: 0% is about no effect
Conditions: purified ALOX15 enzyme activity; series mostly up to 110 µM; activity change, negative = inhibition: at the top concentration
Procedure, shortened: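 Purified human ALOX15 (15hLO-1) at 40 nM in 25 mM HEPES, 0.01% Triton X-100, pH 7.5, preincubated with compound 15 min at RT. Then 50 uM arachidonic acid for 30 min; hydroperoxide detected by Fe-xylenol orange as the 573/405 nm absorbance ratio.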

Polyunsaturated fatty acid lipoxygenase ALOX15 (Homo sapiens), sequence (P16050 whole entry, looked up): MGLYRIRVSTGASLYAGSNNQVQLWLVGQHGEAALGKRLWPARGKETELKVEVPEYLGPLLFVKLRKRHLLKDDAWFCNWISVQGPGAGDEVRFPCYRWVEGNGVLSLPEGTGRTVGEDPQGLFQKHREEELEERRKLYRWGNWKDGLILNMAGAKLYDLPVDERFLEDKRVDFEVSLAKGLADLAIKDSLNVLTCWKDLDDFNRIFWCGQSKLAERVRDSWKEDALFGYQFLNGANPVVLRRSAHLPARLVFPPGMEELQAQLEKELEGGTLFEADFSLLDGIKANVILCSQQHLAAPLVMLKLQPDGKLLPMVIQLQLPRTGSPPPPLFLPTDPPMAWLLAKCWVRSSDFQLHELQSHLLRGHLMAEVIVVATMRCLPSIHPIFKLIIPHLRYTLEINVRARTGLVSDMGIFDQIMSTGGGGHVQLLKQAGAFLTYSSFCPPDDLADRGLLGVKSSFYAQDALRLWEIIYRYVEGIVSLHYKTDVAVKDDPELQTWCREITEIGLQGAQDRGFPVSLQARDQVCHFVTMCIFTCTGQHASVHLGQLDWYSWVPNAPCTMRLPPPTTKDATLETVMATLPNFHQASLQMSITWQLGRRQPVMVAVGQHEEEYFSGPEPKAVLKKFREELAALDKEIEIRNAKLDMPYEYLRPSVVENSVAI

| Compound | activity change, negative = inhibition |
| --- | --- |
| CN1CC(=O)N(C2CCCNCC2)Cc2c1ncnc2N1CCC(N2CCCCC2)CC1 (configuration not stated) | 5.5% |
| Cc1cc(Cl)ccc1-c1ccccc1CN | 12.3% [at 146 µM] |
| CC(=O)NC1CC2(CCN(C(=O)Cc3c(C)noc3C)CC2)Oc2ccccc21 (configuration not stated) | -16.5% |
| CSc1ccc(-c2ccc(C(=O)O)cc2)cc1 | -17.8% [at 146 µM] |
| CCN1CCC2(Cc3ccccc3CN(C(=O)Cc3ccccc3)C2)C1 (configuration not stated) | 3.4% |
| O=C(N1CCOCC1)N1CCn2c(nnc2-c2cncc(Br)c2)C1 | -22.6% |
| CC[C@@H](Nc1ncnc2c1CN(C1CCNCC1)C(=O)CN2C)c1ccccc1 | -19.1% |
| CN1CC(=O)N(C2CCNC2)Cc2c(NC3CCN(Cc4ccccc4)CC3)ncnc21 (configuration not stated) | -12.4% |
| O=C(O)CCC(=O)N1Cc2ccccc2CC2(CCCN2Cc2cccnc2)C1 (configuration not stated) | 1.74% |
| O=Cc1ccccc1-c1cncc(C(=O)O)c1 | -24.3% [at 146 µM] |
| Cc1cc(C(=O)NC2CCNCC2)c2c(C3CCNCC3)noc2n1 | 1.65% [at 146 µM] |
| COc1cccc(-c2ccc(CN3C4CCC3CN(C(=O)Nc3ccccc3F)C4)cc2)c1 | -19% |
| O=C1Nc2ccccc2C12CCN(Cc1ccccc1)C2 (configuration not stated) | -8.29% [at 146 µM] |
| O=C1NCc2ccccc2CC12CCN(Cc1cccc(Br)c1)C2 (configuration not stated) | -20.3% |
| Cn1nc(C2CCNC2)c2c(C(=O)NCc3ccc(F)cc3)cc(C3CC3)nc21 (configuration not stated) | -27.2% |
| CC(=O)Nc1ccc(CN2CCCC23Cc2ccccc2CN(C(=O)CCC(=O)O)C3)cc1 (configuration not stated) | -10.9% |
| CN1CC(=O)N(C2CCCNCC2)Cc2c1ncnc2N1CCC(N2CCCC2)CC1 (configuration not stated) | 3.04% |
| O=C1NCc2ccccc2CC12CCN(Cc1c[nH]c3ccccc13)CC2 | -32% |
| O=C(c1ccncc1)N1CCN(c2ccc(Cl)nn2)C(=O)C1 | -6.67% [at 146 µM] |

| Compound | activity change, negative = inhibition |
| --- | --- |
| O=C1Nc2ccccc2C12CCN(S(=O)(=O)c1ccccc1)C2 (configuration not stated) | -2.33% [at 146 µM] |
| Fc1ccc(OC2CN(Cc3ccc(C(F)(F)F)cc3)C2)cc1F | -13% [at 146 µM] |
| O=C(N1CCCC1)N1CCn2c(nnc2-c2cncc(Br)c2)C1 | -11.1% |
| CCOCCCNc1ncnc2c1CN(C1CCNCC1)C(=O)CN2C | -7.5% |
| CCCN1CCC2(CC1)Cc1ccccc1CN(C(=O)C(C)C)C2 | -2.08% [at 146 µM] |
| CCc1ccc(CN2CCC3(CC2)Cc2ccccc2CNC3=O)s1 | -1.04% |
| CN1CC(=O)N(C2CCNCC2)Cc2c(NCCc3cccc(F)c3)ncnc21 | -17.2% |
| CC(C)c1nc2c(c(-c3ccc(Cl)cc3)n1)CCN(Cc1cccc3ccccc13)CC2 | -12.9% |
| COc1ccc(CNc2ncnc3c2CN(C2CCCNC2)C(=O)CN3C)cc1OC (configuration not stated) | 14.1% |
| COc1ccc(CC(=O)N2Cc3ccccc3CC23CCCN([S+](C)(=O)[O-])C3)cc1 (configuration not stated) | 7.85% |
| O=C(c1cn2c(n1)CN([S+](=O)([O-])c1cccc(C(F)(F)F)c1)CC2)N1CCOCC1 | -11.9% |
| COc1ccc(CCNc2ncnc3c2CN(C2CCCNC2)C(=O)CN3C)cc1 (configuration not stated) | -23% |
| COc1ccc(NC2CN(C(=O)OC(C)(C)C)C2)cc1 | -15.5% [at 146 µM] |
| CC(=O)NCCC(=O)N1Cc2ccccc2CC2(CCCN2CC2CCNCC2)C1 (configuration not stated) | -22.8% |
| CN1CCC(C(=O)N2Cc3ccccc3CC3(CCCCN3CC3CCNCC3)C2)CC1 (configuration not stated) | -19.6% |
| Cc1cc(C)c(S(=O)(=O)c2nnn3c2nc(NCCCOC(C)C)c2ccccc23)c(C)c1 | -24% |
| CCc1nc2c(c(-c3ccc(OC)cc3)n1)CN([S+](=O)([O-])c1c(C)noc1C)CC2 | -23.3% |
| O=C(c1cc(C2CC2)nc2c1c(C1CCCN1)nn2-c1ccccc1)N1CCC(F)CC1 (configuration not stated) | -9.46% |

From PubChem BioAssay AID1671192 (National Center for Advancing Translational Sciences (NCATS), 2021)
